Assay results reported in PubChem BioAssay (NCI).
About 83,000 compounds went through this panel and 20% of them were active in at least one assay; those are over-represented in the sample as a whole.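 A percent growth of 40 corresponds to 60% growth inhibition; 0 means no net growth; -100 means all cells died. Active threshold: below 10.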 Values without a mark were called inactive. Active and inactive are the calls of the source.

The compounds below were run on EKVX NSCLC (assay: NCI-60 one-dose screen, 48 h (100 = growth as untreated, 0 = no growth, -100 = all killed)). Details: 10 µM unless noted.
Procedure: Growth inhibition of the EKVX human Non-Small Cell Lung tumor cell line is measured as a screen for anti-cancer activity. Cells are grown in 96 well plates and exposed to the test compound for 48 hours. Compounds are tested at a single concentration, which is 10^-5 M for most compounds. The reported endpoint is percent growth (GI% or GIPRCNT), where numbers from 0 - 100% represent growth inhibition, and numbers from -100% - 0 represent cell death. For example, a value of 40 represents 60% growth inhibition. A value of 0 means no net growth occurred over the course of the experiment. A value of -40 indicates 40% of cells at the beginning of the experiment died by the end of the experiment. A value of -100 means all cells are dead at the end of the experiment.
NCI-60 Human Tumor Cell Lines Screen was performed using the standard one-dose NCI protocol, which is described in more detail at https://dtp.cancer.gov/discovery_development/nci-60/default.htm.
Compounds with GIPRCNT values below 10 were considered active. Activity score was based on GIPRCNT using the following formula: […]
Score is 0 for GIPRCNT values of 100 or above, 50 for GIPRCNT values of 0, and 100 for GIPRCNT values of -100.

First: CN(C)c1ccc(-c2ccc(-c3ccc(C(=N)N)cc3)s2)cc1
Second: COc1ccc(-c2ccc(NNC(=O)c3ccc(F)cc3)nn2)cc1OC
The growth of the first is higher: 85.9% for the first, 40.5% for the second.

Compared with `N/C(=N\c1nc2ccccc2[nH]1)NC(=O)Cc1cccc2ccccc12`, `CC(=O)Nc1ccc(C=Nc2ccc3ccccc3c2)cc1` is higher in growth: 75.6% for the first, 116% for the second.

Compared with `COc1ccc(C2NC(=O)C(C#N)c3c2sc2c(F)cccc32)cc1` (stereo not given), `COc1ccc(/C=C(/C(=O)c2ccc(Cl)cc2)C(=O)C(F)(F)F)cc1` is higher in growth: 62.8% for the first, 92.5% for the second.

First: COc1ccc2nc3cc(Cl)ccc3c(Nc3ccc(O)c(CN4CCCC4)c3)c2c1
Second: Cc1ncc(C(=O)Nc2ccc(CN3CCN(C)CC3)c(C(F)(F)F)c2)cc1C#Cc1c(N)ncc2ccc(C#N)cc12
The growth of the first is lower: 51.3% for the first, 57.5% for the second.

Going from `Clc1ccccc1/C=N\Nc1ccccn1` to `O=C(N/N=C/c1c(Cl)cccc1Cl)c1cccc(Nc2ccnc(C(F)(F)F)c2)c1`, the growth falls from 76.2% to 74.4%.

First: Cc1cc(C)c(O)c(CNCCCNCc2cc(C)cc(C)c2O)c1
Second: Cc1cc(C)c(O)c(CNCCCCCCNCc2cc(C)cc(C)c2O)c1
The growth of the first is higher: 75% for the first, 47.9% for the second.

Going from `Cc1ccc2c(c1)C(C)Cc1c(Cl)ncnc1N2C` (stereo not given) to `COc1ccc2c(c1)C(C)Cc1c(Cl)nc(C)nc1N2C` (stereo not given), the growth rises from 22.2% to 34.4%.

First: O=S(=O)(NCc1ccccc1)c1ncnc2nc[nH]c12
Second: Nc1nc(Nc2ccccc2)c2ncn(Cc3ccc4c(c3)OCO4)c2n1
The growth of the first is higher: 111% for the first, 48.7% for the second.

Compared with `CCOC(=O)c1nn(C2CCCCO2)c2ccc(NC(=O)Cn3nnc4ccccc43)cc12` (stereo not given), `CCOC(=O)c1nc2c3ccccc3ccn2c1C(=O)OC` is lower in growth: 98.1% for the first, 80.2% for the second.

Compared with `COc1ncc(-c2ccc3nc(N)n(-c4ccccc4C(F)(F)F)c(=O)c3c2)cc1S(=O)(=O)Nc1ccc(F)cc1F`, `COc1ccc(C2CC(c3cc(OC)c(OC)c(OC)c3)=NN2C(C)=O)cc1OCC(=O)Nc1nc2ccc(C(F)(F)F)cc2s1` (stereo not given) is higher in growth: 20.9% for the first, 83.4% for the second.

First: CSc1cccc([N+](=O)[O-])c1
Second: O=[N+]([O-])c1cccc(/C=C/c2ccc3ccccc3n2)c1
The growth of the first is higher: 103% for the first, 79.8% for the second.

Compared with `C[C@@H]1C[C@H]2C(=O)O[C@@H](C)[C@H](NC(=O)[C@H](Cc3cc(F)cc(F)c3)NC(=O)Nc3ccc(Cl)cc3F)C(=O)N3C[C@H](O)C[C@H]3C(=O)N3CCN(C)C[C@H]3C(=O)N[C@@H](C)C(=O)N2C1`, `Cc1cccc(C[C@H](NC(=O)Nc2ccc(Cl)cc2F)C(=O)N[C@@H]2C(=O)N3C[C@H](O)C[C@H]3C(=O)N3CCCC[C@H]3C(=O)N[C@@H](C)C(=O)N3C[C@H](C)C[C@H]3C(=O)O[C@H]2C)c1` is lower in growth: 69.8% for the first, 24.6% for the second.

Going from `N#Cc1c(Cl)nc(SCC2CO2)nc1-c1ccccc1` (stereo not given) to `c1ccc(-c2nc(N3CCCNCC3)c3nc(-c4ccccc4)oc3n2)cc1`, the growth falls from 99.6% to 62.8%.

First: N#CCCc1c[nH]c2ccccc12
Second: FC(F)(F)c1ccc2c(c1)Sc1ccccc1N2
The growth of the first is higher: 94.3% for the first, 91.6% for the second.

Going from `O=C(Nc1ccccc1)Nc1ccc(C(=O)/C=C/c2ccc(N3CCCC3)cc2)cc1` to `Cc1ccc(S(=O)(=O)n2cc(C(=O)C(=O)N3CCCCC3)c3ccccc32)cc1`, the growth rises from 74.2% to 74.8%.

First: CCCCCCCCCCCCCCCCCCNC(=S)N/N=C/c1ccc(OC)c(OC)c1
Second: CCCCCCCCCCCCCCNC(=O)Nc1ccc(Cl)c(Cl)c1
The growth of the first is higher: 92.9% for the first, 31.9% for the second.

Compared with `N#Cc1c(N2CCOCC2)nc(=S)[nH]c1-c1ccco1`, `Cc1ccc(-n2nc3n(/c2=N\C(=O)NS(=O)(=O)c2ccc(C)cc2)CCN3C2=NCCN2)cc1` is higher in growth: 48.8% for the first, 99.5% for the second.

Compared with `CC1(C(=O)O)CCC(N)(C(=O)O)C1(C)C` (stereo not given), `Ic1ccc2[nH]cc(SSc3c[nH]c4ccc(I)cc34)c2c1` is lower in growth: 112% for the first, 23.5% for the second.

Going from `Brc1ccc(-c2nnc3c4[nH]ccc4ncn23)cc1` to `c1cc2ccc1CNCCN1CCNCc3ccc(cc3)Oc3ccc(cc3)CNCCN(CCNCc3ccc(cc3)O2)CCNCc2ccc(cc2)Oc2ccc(cc2)CNCC1`, the growth falls from 77.5% to 15.2%.

`C=C(C)[C@@H]1CC[C@]2(C(N)=O)CC[C@]3(C)[C@H](CC[C@@H]4[C@@]5(C)C/C(=C/c6cccnc6)C(=O)C(C)(C)[C@@H]5CC[C@]43C)[C@@H]12` was tested, and the growth was 21.2% [100 µM].

In the case of `CC[C@]12C=CCN3CC[C@@]4(c5ccc(OC)cc5N(C)[C@H]4[C@@](O)(C(=O)OC)[C@@H]1OC(=O)CCC(=O)N[C@H](Cc1c[nH]c4ccccc14)C(=O)OC)[C@@H]32`, the growth is reported as -58.7% [100 µM] (active).
